Where “and” joins values, the source holds several entries; their conditions need not be identical. Identical values can stand only once. The panel holds about 83,000 compounds, 20% with a hit somewhere; the sample as a whole holds those more often.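 Negative percent growth values reflect cell death: -40 means 40% of the cells present at the start died, and -100 means all died.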 Calls of active or inactive are those of the source. The calls were made as follows: active = growth percent below 10; inactive = the rest.

Experimental findings from PubChem BioAssay (NCI) are described below.

Some test systems named below: SR leukemia; RPMI-8226 leukemia; OVCAR-8 ovarian; OVCAR-5 ovarian; OVCAR-4 ovarian; IGROV1 ovarian; OVCAR-3 ovarian; HS 578T breast; NCI/ADR-RES ovarian; T-47D breast; BT-549 breast; MDA-MB-435 melanoma; SW-620 colon; MCF7 breast; HCT-116 colon; HCC-2998 colon; KM12 colon; SK-OV-3 ovarian.
What all share (test): NCI-60 one-dose screen, 48 h (100 = growth as untreated, 0 = no growth, -100 = all killed)
What all share (conditions): 10 µM unless noted

Consider `CN(C)CCCNC1=C(Cl)C(=O)c2ccccc2C1=O`, for which the growth in the assay with SR leukemia is -18.8% (active); with RPMI-8226 leukemia, 65% (inactive) and 45.5% (inactive); with OVCAR-8 ovarian, 68% (inactive) and -60.7% (active); in the assay on OVCAR-5 ovarian, 98.4% (inactive) and 98.8% (inactive); with OVCAR-4 ovarian, 17.7% (inactive) and -100% (active); in the assay with IGROV1 ovarian, -52.5% (active) and -98.8% (active). The growth in the assay on OVCAR-3 ovarian is 19.8% (inactive) and -44.6% (active); with HS 578T breast, 9.81% (active); with NCI/ADR-RES ovarian, 103% (inactive) and 78.7% (inactive); in the assay on T-47D breast, 65.3% (inactive) and 32% (inactive); in the assay with BT-549 breast it was 96.8% (inactive) and 93% (inactive); with MDA-MB-435 melanoma it was -88.6% (active) and -88.2% (active). The growth in the assay on SW-620 colon is -63% (active) and -57.8% (active); with MCF7 breast, 45.4% (inactive) and 5.05% (active); in the assay with HCT-116 colon, 47.2% (inactive) and 4.88% (active); in the assay on HCC-2998 colon it was -0.125% (active) and -63.6% (active); with KM12 colon it was 83.3% (inactive) and 40.7% (inactive).
As for `Cc1ccc(-c2noc(CC(=O)c3ccc([N+](=O)[O-])cc3)n2)cc1`, the growth is 98.1% (inactive) in the assay on SR leukemia; 116% (inactive) in the assay with RPMI-8226 leukemia; 100% (inactive) in the assay with OVCAR-8 ovarian; 97.5% (inactive) in the assay with OVCAR-5 ovarian; 102% (inactive) with OVCAR-4 ovarian; 97.6% (inactive) in the assay with SK-OV-3 ovarian. Further, the growth with IGROV1 ovarian is 104% (inactive); in the assay on OVCAR-3 ovarian it was 102% (inactive); with HS 578T breast, 99.8% (inactive); in the assay on NCI/ADR-RES ovarian, 104% (inactive); in the assay on T-47D breast it was 87.8% (inactive); with BT-549 breast, 103% (inactive). Moreover, the growth with SW-620 colon is 102% (inactive); in the assay with MCF7 breast, 98.2% (inactive); in the assay with HCT-116 colon, 98.7% (inactive); in the assay with HCC-2998 colon it was 103% (inactive); in the assay with KM12 colon, 98% (inactive).
In the case of `O=C(O)C1(C(=O)O)CCC1.[NH2-].[NH2-].[Pt+2]`, the growth in the assay on SR leukemia is 122% (inactive) and 50.7% (inactive); with RPMI-8226 leukemia it was 104% (inactive); in the assay with OVCAR-8 ovarian, 102% (inactive); in the assay on OVCAR-5 ovarian, 97.6% (inactive) and 83.7% (inactive); in the assay on OVCAR-4 ovarian, 109% (inactive) and 92.2% (inactive); with IGROV1 ovarian it was 95.6% (inactive). The growth with OVCAR-3 ovarian is 117% (inactive) and 105% (inactive); in the assay with HS 578T breast it was 105% (inactive) and 112% (inactive); in the assay with NCI/ADR-RES ovarian it was 103% (inactive) and 99.7% (inactive); in the assay on T-47D breast, 96.6% (inactive) and 102% (inactive); with BT-549 breast, 103% (inactive) and 106% (inactive); with MDA-MB-435 melanoma it was 108% (inactive) and 99.5% (inactive). The growth in the assay with SW-620 colon is 111% (inactive) and 103% (inactive); with MCF7 breast, 98.5% (inactive) and 90.9% (inactive); in the assay on HCT-116 colon it was 107% (inactive) and 108% (inactive); in the assay on HCC-2998 colon, 97.2% (inactive) and 118% (inactive); in the assay on KM12 colon, 112% (inactive) and 100% (inactive).
Consider `Oc1c(CN2CCCCC2)ccc2cccnc12`, for which the growth in the assay on SR leukemia is 32.4% (inactive) and 33.2% (inactive); in the assay on RPMI-8226 leukemia it was 58.5% (inactive); in the assay on OVCAR-8 ovarian, 33.1% (inactive) and 23.3% (inactive); with OVCAR-5 ovarian, 68.9% (inactive) and 51.1% (inactive); with OVCAR-4 ovarian it was 29.3% (inactive); with IGROV1 ovarian, 46% (inactive) and 55.3% (inactive). Further, the growth in the assay on OVCAR-3 ovarian is 14.4% (inactive) and 52.7% (inactive); in the assay with HS 578T breast it was 89.5% (inactive) and 89.1% (inactive); with NCI/ADR-RES ovarian, 7.05% (active) and 4.34% (active); with T-47D breast, 38.8% (inactive) and 36.4% (inactive); in the assay on BT-549 breast, 94.7% (inactive) and 63.4% (inactive); with MDA-MB-435 melanoma it was 63.9% (inactive). Moreover, the growth was 44% (inactive) and 44.7% (inactive) in the assay with SW-620 colon; 38.9% (inactive) in the assay on MCF7 breast; 10.1% (inactive) and 15.2% (inactive) in the assay on HCT-116 colon; 96.5% (inactive) and 59.7% (inactive) in the assay on HCC-2998 colon; 44.5% (inactive) and 32.6% (inactive) with KM12 colon.
`O=C(Nc1ccc(Br)cc1)c1cc(Br)ccc1O`: the growth in the assay on SR leukemia was 1.42% (active); in the assay with RPMI-8226 leukemia, 16.9% (inactive) and -8.2% (active); in the assay on OVCAR-8 ovarian, 22.5% (inactive) and 20.5% (inactive); with OVCAR-5 ovarian it was 30.4% (inactive) and 17.4% (inactive); in the assay with OVCAR-4 ovarian, 9.76% (active) and 24.8% (inactive); with SK-OV-3 ovarian, 4.48% (active) and -11.3% (active). Moreover, the growth in the assay on IGROV1 ovarian is 13.6% (inactive); with OVCAR-3 ovarian, -18.3% (active) and -5.1% (active); with HS 578T breast, -1.71% (active) and -5.35% (active); in the assay with NCI/ADR-RES ovarian it was 4.45% (active) and -5.6% (active); with T-47D breast, 14.7% (inactive) and -7.33% (active); in the assay with MDA-MB-435 melanoma, -1.59% (active) and -13.4% (active). Moreover, the growth with SW-620 colon was 12.4% (inactive) and 4.33% (active); with MCF7 breast, 5.04% (active) and 4.44% (active); in the assay with HCC-2998 colon, 24.4% (inactive) and -42.1% (active); in the assay on KM12 colon, 4.3% (active) and -15.4% (active).
For the molecule `Cn1c(SSc2ccc(-c3cccnc3)n2C)ccc1-c1cccnc1`, the growth with SR leukemia was 86.8% (inactive) and 58.3% (inactive); in the assay on RPMI-8226 leukemia it was 96.5% (inactive) and 92.1% (inactive); with OVCAR-8 ovarian, 97.4% (inactive) and 103% (inactive); in the assay with OVCAR-5 ovarian, 141% (inactive) and 115% (inactive); in the assay with OVCAR-4 ovarian, 80.3% (inactive) and 101% (inactive); in the assay with SK-OV-3 ovarian it was 131% (inactive) and 120% (inactive). The growth with IGROV1 ovarian was 103% (inactive) and 88.1% (inactive); in the assay with OVCAR-3 ovarian, 98.9% (inactive) and 102% (inactive); in the assay on HS 578T breast, 104% (inactive); with NCI/ADR-RES ovarian, 103% (inactive) and 101% (inactive); with T-47D breast, 83.3% (inactive) and 121% (inactive); in the assay on SW-620 colon it was 62.8% (inactive) and 11.1% (inactive). In addition, the growth with MCF7 breast is 76.4% (inactive) and 117% (inactive); in the assay with HCT-116 colon, 82.3% (inactive) and 99.2% (inactive); in the assay on HCC-2998 colon, 112% (inactive) and 102% (inactive); in the assay with KM12 colon, 98.5% (inactive) and 95.5% (inactive).
Turning to `N#CCCOc1ccccc1`, the growth was 104% (inactive) in the assay with SR leukemia; 103% (inactive) with RPMI-8226 leukemia; 98.9% (inactive) in the assay on OVCAR-8 ovarian; 107% (inactive) with OVCAR-5 ovarian; 98.8% (inactive) in the assay with OVCAR-4 ovarian; 97% (inactive) in the assay on SK-OV-3 ovarian. For the same molecule, the growth with IGROV1 ovarian was 102% (inactive); in the assay with OVCAR-3 ovarian it was 114% (inactive); in the assay on HS 578T breast, 99.5% (inactive); with NCI/ADR-RES ovarian it was 112% (inactive); with T-47D breast, 96.5% (inactive); with BT-549 breast, 88.2% (inactive). Also, the growth was 106% (inactive) in the assay with SW-620 colon, 94.1% (inactive) in the assay on MCF7 breast, 110% (inactive) with HCC-2998 colon and 106% (inactive) in the assay with KM12 colon.
As to `O=[N+]([O-])c1ccc(N/N=C\c2cc(Br)ccc2O)nc1`, the growth in the assay with SR leukemia is 20.2% (inactive) and 3.08% (active); in the assay with RPMI-8226 leukemia, 32.5% (inactive) and -9.9% (active); in the assay on OVCAR-8 ovarian, 11.9% (inactive) and 3.96% (active); in the assay on OVCAR-5 ovarian, 52% (inactive) and 54.4% (inactive); in the assay with OVCAR-4 ovarian, 20.3% (inactive) and 7.71% (active); with SK-OV-3 ovarian, 27.1% (inactive) and 27.7% (inactive). Moreover, the growth in the assay with IGROV1 ovarian is 13.5% (inactive) and 8.02% (active); with OVCAR-3 ovarian it was 11.2% (inactive) and 24.5% (inactive); in the assay on HS 578T breast, 39.1% (inactive) and 61.4% (inactive); with NCI/ADR-RES ovarian it was 5.25% (active) and 6.08% (active); in the assay with T-47D breast, 16% (inactive) and 33% (inactive); with MDA-MB-435 melanoma, 29.3% (inactive) and 25.2% (inactive). Besides, the growth was 27.3% (inactive) and 34.3% (inactive) with SW-620 colon; 13.4% (inactive) and 13.6% (inactive) with MCF7 breast; 10.1% (inactive) and 15.2% (inactive) with HCT-116 colon; 23.2% (inactive) and 23% (inactive) with HCC-2998 colon; 32.5% (inactive) and 24% (inactive) in the assay on KM12 colon.
With `CCC(=O)C(CC)c1cccc(OC)c1` (stereo unspecified), the growth in the assay with SR leukemia was 96.7% (inactive); in the assay on RPMI-8226 leukemia, 101% (inactive); with OVCAR-8 ovarian, 105% (inactive); with OVCAR-5 ovarian, 115% (inactive); with OVCAR-4 ovarian it was 105% (inactive); in the assay on SK-OV-3 ovarian, 121% (inactive). The growth in the assay on IGROV1 ovarian was 107% (inactive); in the assay with OVCAR-3 ovarian, 117% (inactive); with HS 578T breast, 106% (inactive); in the assay on NCI/ADR-RES ovarian, 101% (inactive); in the assay with BT-549 breast, 105% (inactive); in the assay with MDA-MB-435 melanoma it was 101% (inactive). The growth in the assay with SW-620 colon was 105% (inactive); with MCF7 breast, 104% (inactive); with HCT-116 colon it was 104% (inactive); in the assay with HCC-2998 colon, 112% (inactive); in the assay on KM12 colon, 111% (inactive).
As to `O=C(CCl)c1ccc2c(c1)Nc1ccccc1S2`, the growth with SR leukemia is 13.6% (inactive) and 6.19% (active); with RPMI-8226 leukemia, 63.4% (inactive) and 52.1% (inactive); with OVCAR-8 ovarian it was 95.1% (inactive) and 88.7% (inactive); in the assay on OVCAR-5 ovarian it was 105% (inactive) and 117% (inactive); in the assay on OVCAR-4 ovarian it was 90.1% (inactive) and 83.4% (inactive); with SK-OV-3 ovarian, 100% (inactive) and 99.3% (inactive). Besides, the growth in the assay on IGROV1 ovarian was 104% (inactive) and 93.3% (inactive); with OVCAR-3 ovarian, 96.8% (inactive) and 71.6% (inactive); with HS 578T breast it was 93% (inactive) and 106% (inactive); in the assay with NCI/ADR-RES ovarian it was 94.7% (inactive) and 95.9% (inactive); in the assay on T-47D breast, 71.2% (inactive) and -3.6% (active); in the assay with SW-620 colon, 92.2% (inactive) and 79.1% (inactive). The growth in the assay on MCF7 breast is 85.5% (inactive) and -32.4% (active); in the assay with HCT-116 colon, 69.1% (inactive) and 64.3% (inactive); in the assay with HCC-2998 colon, 83.3% (inactive); with KM12 colon it was 104% (inactive) and 102% (inactive).
